We go through 7 compounds from PubChem BioAssay (EPA / NIEHS).

Values joined by “and” are separate entries in the source; they are usually repeats but may differ in a detail not shown here. Equal values may be shown once. Active and inactive are the calls of the source. Rule for the calls: active = hit-call score of the fitted dose curve at least 0.9, where 1 is the maximum; inactive = score below 0.9.

Assay [1] is described as follows: ATG_CRE_CIS: Attagene CIS-FACTORIAL HepG2 Assay for human cAMP Responsive Element (CRE) binding protein 3 (AID 2282926). Conditions: HepG2 CRE cis-reporter, Attagene multiplexed mRNA; actives raise or lower the signal. Summed up: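 Induced reporter mRNA from a CRE cis element, measured in HepG2 among many multiplexed units at 24 h. Detection used RT-PCR plus capillary electrophoresis of fluorescent fragments; DMSO served as negative control.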

The target in assay [2] is CCAAT/enhancer-binding protein beta (Homo sapiens) (UniProt P17676). In words: ATG_C_EBP_CIS: Attagene CIS-FACTORIAL HepG2 Assay for human CCAAT/Enhancer Binding Protein (C/EBP) beta (AID 2282927). Conditions: HepG2 Attagene cis-factorial transcription factor reporter; actives raise or lower the signal. The method, boiled down:
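HepG2 transiently transfected with multiplexed reporter units under cis-regulatory promoters reporting endogenous C/EBPb activity. After 24 h exposure, reporter mRNA assayed by RT-PCR, fluorescent labelling, HpaI digestion and capillary electrophoresis; bidirectional fitting versus DMSO.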

Assay [3] can be described thus: ATG_CMV_CIS: Attagene CIS-FACTORIAL HepG2 Assay for human CMV (Internal Marker) (AID 2282928).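 Note: endpoint acts as a background internal control marker rather than a target.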 The settings on record: HepG2 CMV promoter reporter, transcription factor profiling; actives raise or lower the signal. The method, boiled down:
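24 h chemical treatment, HepG2 with transient multi-reporter transfection; RNA → oligo(dT) RT → PCR → 6-FAM extension → HpaI digest → CE fluorescence. Bidirectional fit, DMSO negative control.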

Assay [4] is described as follows: ATG_DR4_LXR_CIS: Attagene CIS-FACTORIAL HepG2 Assay for human Liver X Receptor (LXR), DR4 submotif (AID 2282929). The settings on record: HepG2 Attagene DR4 cis-reporter, mRNA transcription; actives raise or lower the signal. The method, boiled down:
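Endogenous factor activity at a DR4 cis-element is read as reporter mRNA in transiently transfected HepG2 cells. Exposure lasts 24 h; transcripts are amplified, fluorescently labelled and sized by capillary electrophoresis, with DMSO as baseline.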

The target of assay [5] is Aryl hydrocarbon receptor (Homo sapiens) (UniProt P35869). Briefly: ATG_Ahr_CIS: Attagene CIS-FACTORIAL HepG2 Assay for human Aryl Hydrocarbon Receptor (Ahr) (AID 2282930). Conditions: HepG2 AhR cis-factorial reporter transcription; actives raise or lower the signal. The method, boiled down:
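HepG2 cells transiently transfected with cis-element-driven multiplexed reporter units; endogenous AhR activity read as reporter mRNA 24 h after dosing, via RT-PCR, 6-FAM labelling, HpaI digestion and capillary electrophoresis. Bidirectional fit relative to DMSO.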

A short description of assay [6]: ATG_AP_1_CIS: Attagene CIS-FACTORIAL HepG2 Assay for human Activator Protein 1 (AP-1) (AID 2282931). The settings on record: HepG2 Attagene cis-factorial AP-1 reporter mRNA; actives raise or lower the signal. The method, boiled down: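 Fluorescence of labelled PCR fragments separated by capillary electrophoresis gives reporter mRNA levels. HepG2 with transfected cis-regulated reporter units, 24 h exposure; DMSO serves as baseline for bidirectional curve fits.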

A short description of assay [7]: ATG_AP_2_CIS: Attagene CIS-FACTORIAL HepG2 Assay for human Activator Protein 2 (AP-2) (AID 2282932). The settings on record: HepG2 AP-2 cis-reporter, Attagene transcription factor profiling; actives raise or lower the signal. The method, boiled down: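 Read-out: fluorescent reporter mRNA via RT-PCR and capillary electrophoresis, 24 h post-dose in transiently transfected HepG2. Endogenous factors drive cis-promoter reporters; gain or loss of signal fitted bidirectionally against DMSO.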

In assay [8] the target is Retinoic acid receptor alpha (Homo sapiens) (UniProt P10276). Briefly: ATG_DR5_RAR_CIS: Attagene CIS-FACTORIAL HepG2 Assay for human Retinoic Acid Receptor Alpha (RARE), DR5 submotif (AID 2282934).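 For AC50: reporter responds to endogenous RAR alpha beta and gamma in HepG2 not RARA alone.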 Conditions: HepG2 Attagene cis-factorial RARE DR5 reporter, mRNA; actives raise or lower the signal. Summed up:
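HepG2 cells transiently transfected with multiplexed reporter units; DR5 cis-element drives reporter through endogenous transcription factors. After 24 h dosing, reporter mRNA quantified by RT-PCR, fluorescent labeling, HpaI digestion and capillary electrophoresis; bidirectional fitting versus DMSO.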

Assay [9] addresses Transcription factor E2F1 (Homo sapiens) (UniProt Q01094). Briefly: ATG_E2F_CIS: Attagene CIS-FACTORIAL HepG2 Assay for human E2F Transcription Factor 1 (AID 2282935). Conditions: HepG2 Attagene cis-reporter, E2F reporter RNA transcripts; actives raise or lower the signal. The method, boiled down:
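Transient MRTU transfection of HepG2; 24 h compound exposure; RNA → oligo(dT) RT → PCR → FAM label → HpaI cut → CE fluorescence. Gain/loss of signal fit against DMSO.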

Assay [10] in a line: ATG_E_Box_CIS: Attagene CIS-FACTORIAL HepG2 Assay for human Enhancer Box (E-box) (AID 2282936). Conditions: HepG2 E-box cis-reporter transcription, actives raise or lower the signal. Summed up: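 Transiently transfected HepG2, endogenous TF-driven reporters, 24 h dosing. Readout: RT-PCR plus capillary electrophoresis of fluorescent reporter fragments. Gain or loss of signal fitted bidirectionally against DMSO baseline.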

A short description of assay [11]: ATG_M_61_CIS: Attagene CIS-FACTORIAL HepG2 Assay for M61 Transcription Factor (Internal Marker) (AID 2282937). The settings on record: HepG2 Attagene CIS-FACTORIAL M61 internal marker reporter; actives raise or lower the signal. Summed up:
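This endpoint serves as an internal background control within a multiplexed HepG2 cis-reporter panel. Cells are exposed for 24 h; reporter mRNA is amplified, fluorescently labelled and sized by capillary electrophoresis, with DMSO as negative control.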

A short description of assay [12]: ATG_EGR_CIS: Attagene CIS-FACTORIAL HepG2 Assay for human Early Growth Response 1 (EGR1) (AID 2282938). Conditions: HepG2 Attagene CIS-FACTORIAL EGR reporter mRNA; actives raise or lower the signal. Summed up: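 HepG2, transient MRTU transfection (cis promoters), 24 h compound. RNA → RT (oligo-dT) → PCR → 6-FAM labelling → HpaI cut → CE fluorescence. Bidirectional fit, DMSO baseline.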

Assay [13] can be described thus: ATG_M_19_CIS: Attagene CIS-FACTORIAL HepG2 Assay for M19 Transcription Factor (Internal Marker) (AID 2282939). The settings on record: HepG2 Attagene CIS-FACTORIAL M19 internal marker reporter; actives raise or lower the signal. Summed up: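 Following a 24 h exposure, RNA from transfected HepG2 cells was reverse-transcribed, PCR-amplified with reporter-specific primers, end-labelled with 6-FAM and HpaI-digested before capillary separation. Values represent gain or loss versus DMSO.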

Assay [14] in a line: ATG_ERE_CIS: Attagene CIS-FACTORIAL HepG2 Assay for Estrogen Response Element (ERE) (AID 2282940). Conditions: HepG2 ERE cis-reporter, Attagene RNA transcript; actives raise or lower the signal. Summed up:
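HepG2, transient cis-reporter units, 24 h exposure. RNA isolated, oligo(dT) RT, reporter-specific PCR, FAM extension, HpaI cut, CE detection. Gain/loss-of-signal vs DMSO.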

A short description of assay [15]: ATG_Ets_CIS: Attagene CIS-FACTORIAL HepG2 Assay for human Erythroblast Transformation Specific (ETS) (AID 2282941). The settings on record: HepG2 ETS cis-reporter transcription, actives raise or lower the signal. The method, boiled down: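 Cis-regulated reporter mRNA induction in HepG2 (transient transfection), 24 h exposure, RT-PCR plus capillary electrophoresis detection; DMSO serves as negative control and baseline.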

The target in assay [16] is Hepatocyte nuclear factor 3-beta (Homo sapiens) (UniProt Q9Y261). Briefly: ATG_FoxA2_CIS: Attagene CIS-FACTORIAL HepG2 Assay for human Forkhead box A2 (FOXA2) (AID 2282942). Conditions: HepG2 cis-reporter transcription factor activity, 24 h; actives raise or lower the signal. The method, boiled down:
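Cells: HepG2, transient multiplex reporter transfection. Exposure 24 h. Detection: reporter-specific RT-PCR, fluorescent labelling, restriction digest, capillary electrophoresis. Analysis: bidirectional curve fit, DMSO as negative control.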

A short description of assay [17]: ATG_FoxO_CIS: Attagene CIS-FACTORIAL HepG2 Assay for human Forkhead box O (FoxO) (AID 2282943). The settings on record: HepG2 Attagene cis-reporter, FoxO element, mRNA; actives raise or lower the signal. The method, boiled down: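 HepG2 cells transiently transfected with cis-element-driven reporter units report endogenous FoxO activity. After 24 h chemical exposure, reporter mRNA quantified by RT-PCR, fluorescent labeling, HpaI digestion and capillary electrophoresis; bidirectional fit versus DMSO.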

Assay [18] in a line: ATG_GATA_CIS: Attagene CIS-FACTORIAL HepG2 Assay for human GATA Binding Protein (AID 2282944). Conditions: HepG2 GATA cis-element reporter, Attagene multiplex mRNA; actives raise or lower the signal. Summed up:
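DMSO serves as negative control and baseline for bidirectional fitting of reporter mRNA changes. HepG2 cells bearing transiently transfected cis-promoter reporters were exposed 24 h; transcripts detected via RT-PCR and capillary electrophoresis.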

A short description of assay [19]: ATG_GLI_CIS: Attagene CIS-FACTORIAL HepG2 Assay for human Zinc Finger Protein GLI1 (AID 2282945). Conditions: HepG2, Attagene cis-factorial reporter mRNA, GLI element; actives raise or lower the signal. Summed up:
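Transiently transfected HepG2 cells report endogenous transcription factor activity via cis-element-driven reporter units. After 24 h compound exposure, reporter mRNA was measured by RT-PCR with capillary electrophoresis; bidirectional fitting against DMSO baseline.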

The nature of assay [20]: ATG_BRE_CIS: Attagene CIS-FACTORIAL HepG2 Assay for human Bone Morphogenetic Protein (BMP) Response Element (BRE) (AID 2282933). The settings on record: HepG2 BMP response element reporter, Attagene transcription factor profiling; actives raise or lower the signal. The method, boiled down:
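Gain- or loss-of-signal was derived by bidirectional fitting against DMSO controls. The signal came from reporter mRNA, measured by RT-PCR and capillary electrophoresis, in HepG2 cells transiently carrying multiple reporter units and dosed for 24 h.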

Chain of CCAAT/enhancer-binding protein beta (Homo sapiens) (P17676 whole entry, looked up): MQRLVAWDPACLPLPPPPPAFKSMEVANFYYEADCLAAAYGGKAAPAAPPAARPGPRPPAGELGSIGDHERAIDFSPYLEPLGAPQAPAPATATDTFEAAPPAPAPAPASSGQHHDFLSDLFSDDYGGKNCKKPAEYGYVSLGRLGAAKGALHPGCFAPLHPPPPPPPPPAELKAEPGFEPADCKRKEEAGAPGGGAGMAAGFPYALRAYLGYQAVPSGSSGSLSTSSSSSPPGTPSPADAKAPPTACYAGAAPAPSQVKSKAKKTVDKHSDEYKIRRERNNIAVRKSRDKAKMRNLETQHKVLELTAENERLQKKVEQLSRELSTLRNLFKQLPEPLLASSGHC
Chain of Aryl hydrocarbon receptor (Homo sapiens) (P35869 whole entry, looked up): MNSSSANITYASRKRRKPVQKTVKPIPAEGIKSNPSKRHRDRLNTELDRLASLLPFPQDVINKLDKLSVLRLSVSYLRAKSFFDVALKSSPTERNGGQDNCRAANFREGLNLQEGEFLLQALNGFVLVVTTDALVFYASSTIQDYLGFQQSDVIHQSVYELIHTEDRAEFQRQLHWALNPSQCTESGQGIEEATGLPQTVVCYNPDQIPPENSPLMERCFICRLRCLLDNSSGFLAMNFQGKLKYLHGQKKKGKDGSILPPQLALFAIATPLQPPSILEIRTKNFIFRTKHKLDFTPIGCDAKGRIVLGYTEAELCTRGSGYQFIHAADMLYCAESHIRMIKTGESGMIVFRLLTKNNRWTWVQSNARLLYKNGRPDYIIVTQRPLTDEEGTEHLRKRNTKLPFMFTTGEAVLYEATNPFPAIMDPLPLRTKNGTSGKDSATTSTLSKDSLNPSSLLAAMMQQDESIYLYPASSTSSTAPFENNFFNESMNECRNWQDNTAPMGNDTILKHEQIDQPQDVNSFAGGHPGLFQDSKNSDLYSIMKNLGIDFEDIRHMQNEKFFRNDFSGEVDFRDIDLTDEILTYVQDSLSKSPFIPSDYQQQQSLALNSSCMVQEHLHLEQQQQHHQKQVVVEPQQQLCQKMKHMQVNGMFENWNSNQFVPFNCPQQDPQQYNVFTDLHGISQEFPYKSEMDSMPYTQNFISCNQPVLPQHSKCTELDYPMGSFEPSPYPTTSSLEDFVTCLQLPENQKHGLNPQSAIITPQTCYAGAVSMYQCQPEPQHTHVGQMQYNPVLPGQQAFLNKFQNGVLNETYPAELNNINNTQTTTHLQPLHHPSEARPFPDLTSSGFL
Chain of Retinoic acid receptor alpha (Homo sapiens) (P10276 whole entry, looked up): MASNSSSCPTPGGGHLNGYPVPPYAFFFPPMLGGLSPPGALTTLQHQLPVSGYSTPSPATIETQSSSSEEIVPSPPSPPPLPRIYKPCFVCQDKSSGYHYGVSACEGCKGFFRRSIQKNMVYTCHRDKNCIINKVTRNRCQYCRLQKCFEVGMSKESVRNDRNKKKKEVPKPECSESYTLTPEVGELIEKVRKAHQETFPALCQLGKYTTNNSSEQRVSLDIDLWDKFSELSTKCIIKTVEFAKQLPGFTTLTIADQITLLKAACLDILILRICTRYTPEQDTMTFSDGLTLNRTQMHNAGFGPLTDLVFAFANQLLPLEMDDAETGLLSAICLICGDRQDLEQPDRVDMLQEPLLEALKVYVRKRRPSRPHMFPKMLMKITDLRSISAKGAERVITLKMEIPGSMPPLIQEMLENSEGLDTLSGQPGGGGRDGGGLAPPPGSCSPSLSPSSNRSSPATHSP
Chain of Transcription factor E2F1 (Homo sapiens) (Q01094 whole entry, looked up): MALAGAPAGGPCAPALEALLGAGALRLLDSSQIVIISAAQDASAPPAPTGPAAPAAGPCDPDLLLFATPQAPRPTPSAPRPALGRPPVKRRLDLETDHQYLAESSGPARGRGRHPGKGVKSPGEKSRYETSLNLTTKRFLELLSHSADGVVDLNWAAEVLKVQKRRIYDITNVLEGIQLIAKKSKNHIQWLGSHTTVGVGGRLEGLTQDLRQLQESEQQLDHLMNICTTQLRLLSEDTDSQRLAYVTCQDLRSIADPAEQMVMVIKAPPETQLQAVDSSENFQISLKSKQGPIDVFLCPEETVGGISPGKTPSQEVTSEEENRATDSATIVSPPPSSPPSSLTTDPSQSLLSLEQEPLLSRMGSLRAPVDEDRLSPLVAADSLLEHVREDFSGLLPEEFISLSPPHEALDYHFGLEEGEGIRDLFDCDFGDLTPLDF
Chain of Hepatocyte nuclear factor 3-beta (Homo sapiens) (Q9Y261 whole entry, looked up): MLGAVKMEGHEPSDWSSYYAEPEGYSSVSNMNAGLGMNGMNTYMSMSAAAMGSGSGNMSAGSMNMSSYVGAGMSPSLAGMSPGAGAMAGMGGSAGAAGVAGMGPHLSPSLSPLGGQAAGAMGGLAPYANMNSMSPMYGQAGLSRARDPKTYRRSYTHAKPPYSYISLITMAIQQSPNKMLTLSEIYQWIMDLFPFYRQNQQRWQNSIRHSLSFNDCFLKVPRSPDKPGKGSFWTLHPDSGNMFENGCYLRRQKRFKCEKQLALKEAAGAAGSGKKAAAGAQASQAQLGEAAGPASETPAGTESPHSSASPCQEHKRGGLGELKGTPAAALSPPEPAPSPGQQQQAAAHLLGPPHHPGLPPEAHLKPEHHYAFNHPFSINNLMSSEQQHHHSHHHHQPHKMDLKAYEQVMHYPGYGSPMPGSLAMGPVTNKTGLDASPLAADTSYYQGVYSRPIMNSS

The AC50 is the concentration at which the activity in the assay is half-maximal. As to `CC(C)CCCCCCOC(=O)C1CCCCC1C(=O)OCCCCCCC(C)C` (stereo not given), the compound was classed as inactive in [1], in [2], in assay [3], in assay [4], in assay [6] and in assay [7]. The outcome in assay [8], in [9], in assay [10], in assay [11], in [12] and in assay [13] was inactive. For the same compound, the call in [14], in [15], in assay [16], in [17], in assay [18] and in assay [19] was inactive. Also, the AC50 in [5] is 84.8 µM (active).

As to `O=c1[nH]cnc2c1ncn2[C@H]1CC[C@@H](CO)O1`, the result in assay [1], in [2], in assay [3], in assay [4], in assay [5] and in assay [6] was inactive. Besides, the call in assay [7], in assay [8], in assay [9], in [10], in assay [11] and in assay [12] was inactive. The call in [13], in assay [14], in assay [15], in assay [16], in [17] and in assay [19] was inactive.

Consider `CNC(C)=O`, for which the result in [1], in assay [2], in assay [3], in [4], in assay [5] and in assay [6] was inactive. For the same compound, the compound was classed as inactive in [7], in assay [8], in assay [9], in assay [10], in assay [11] and in assay [12]. Besides, the compound was classed as inactive in [13], in assay [14], in [15], in [16], in [17] and in assay [18]. For the same compound, the compound was called inactive in [19].

Consider `Cc1cccc(O)c1C`, for which the outcome in assay [1], in assay [2], in assay [3], in assay [4], in [5] and in assay [6] was inactive. Further, the result in [7], in [8], in assay [9], in assay [10], in [11] and in assay [12] was inactive. The call in [13], in [15], in [16], in assay [17], in assay [18] and in [19] was inactive. For the same compound, in assay [14], the concentration at half-maximal activity (AC50) is 59.3 µM (active) and 59.6 µM (active).

With `CC1(C)C(=O)N(Cl)C(=O)N1Cl`, the outcome in assay [1], in assay [2], in assay [3], in assay [4], in [5] and in assay [6] was inactive. In addition, the call in [7], in [20], in [10], in [11], in assay [12] and in assay [13] was inactive. Further, the compound was classed as inactive in [14], in [15], in [16], in assay [17], in assay [18] and in assay [19].

For the compound `NC(=O)N(O)[C@@H]1COc2cc(OCc3ccccc3)ccc21`, the outcome in [1], in assay [2], in assay [3], in assay [4], in assay [5] and in assay [6] was inactive. For the same compound, the call in assay [7], in [9], in [10], in assay [11], in assay [12] and in [13] was inactive. In addition, the call in assay [14], in assay [15], in assay [16], in assay [17], in assay [18] and in [19] was inactive. The half-maximal activity concentration (AC50) in [8] is 0.406 µM (active).

Consider `O=C(NO)C1(NS(=O)(=O)c2ccc(Oc3ccc(F)cc3)cc2)CCOCC1`, for which the call in assay [1], in [2], in assay [3], in assay [4], in assay [5] and in [6] was inactive. In addition, the call in assay [7], in assay [8], in assay [9], in [10], in assay [11] and in assay [12] was inactive. The compound was classed as inactive in assay [13], in assay [14], in [15], in assay [16], in assay [17] and in assay [19].
